SMILES strings stand for the structures. Structures can show the parent of a compound that is named as a salt.

Growth reduction data for 40 compounds are collected here from the supplement of paper PMC12024424.

The assay concerns Staphylococcus aureus Sa2 (MRSA, cystic fibrosis isolate). Nature of the assay: growth reduction vs untreated control (OD550); higher = stronger antibacterial activity. The conditions noted are these: 0.1 mM; 24 h. The method, then:
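Single-dose screen of the MedChem Express Drug Repurposing Library (0.1 mM, 1% DMSO) against planktonic MRSA S. aureus Sa2 (CF isolate) in TSB in 96-well plates, 37 °C aerobic, 24 h. Assays were run in triplicate and repeated twice.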
The compound `CC1=CC(=O)c2ccccc2C1=O` [Menadione] yielded a growth reduction of 96.7%. In the case of `CC(C)(O)c1ccccc1CC[C@@H](SCC1(CC(=O)O)CC1)c1cccc(/C=C/c2ccc3ccc(Cl)cc3n2)c1` [Montelukast (sodium)], the growth reduction turned out to be 100%. `OCc1cc([C@@H](O)CNCCCCCCOCCOCc2c(Cl)cccc2Cl)ccc1O` [Vilanterol] showed a growth reduction of 99.9%. Consider `C[C@@H](NCCCc1cccc(C(F)(F)F)c1)c1cccc2ccccc12` [Cinacalcet], for which the growth reduction turned out to be 97.4%.

`Cn1cnc([N+](=O)[O-])c1C[N+](C)(C)C/C=C/C(=O)Nc1cc2c(Nc3ccc(Cl)c(Br)c3)ncnc2cn1` [Tarloxotinib (bromide)]: the growth reduction came to 99.6%. Compound `C=CC(=O)Nc1cccc(Oc2nc(Nc3ccc(N4CCN(C)CC4)c(F)c3)nc3[nH]ccc23)c1` [Avitinib (maleate)] registered a growth reduction of 100%.

Turning to `CC(=O)Oc1cc(C)c(OC(C)=O)c2ccccc12` [Vitamin K4], the growth reduction is 95.5%. In the case of `C1=N/C2=N/c3ccc(OCCN4CCCC4)c(c3)COC/C=C/COCc3cccc(c3)C(=C1)N2` [Pacritinib] it was 100%; in that of `Fc1ccc2c(CCNCc3cccc(OCC(F)(F)C(F)F)c3)c[nH]c2c1` [Idalopirdine Hydrochloride], 100%.

`CC1CS(=O)(=O)CCN1/N=C/c1ccc([N+](=O)[O-])o1` (stereo not given) [Nifurtimox]: the growth reduction came to 100%. Consider `CC[C@H](C)C(=O)O[C@H]1C[C@@H](C)C=C2C=C[C@H](C)[C@H](CC[C@@H]3C[C@@H](O)CC(=O)O3)[C@H]21` [Lovastatin], for which the growth reduction amounted to 100%. In the case of `CCCCCCCOc1ccc(CCC(N)(CO)CO)cc1C(F)(F)F` [Amiselimod (hydrochloride)] it was 100%; in that of `CC(C)COc1ccc(CNC(=O)N(Cc2ccc(F)cc2)C2CCN(C)CC2)cc1` [Pimavanserin tartrate], 100%; in that of `O=C(c1ccc(OCCN2CCCCC2)cc1)c1c(-c2ccc(O)cc2)sc2cc(O)ccc12` [Raloxifene (hydrochloride)], 99.8%.

`CCCCCCCC/C=C/CCCCCCCC(=O)OC[C@H]1O[C@@H](n2ccc(N)nc2=O)C(F)(F)[C@@H]1O` [Gemcitabine (elaidate)] displayed a growth reduction of 100%. The compound `C#C[C@]1(OC(C)=O)CC[C@H]2[C@@H]3CCC4=C[C@@H](OC(C)=O)CC[C@@H]4[C@H]3CC[C@@]21C` [Ethynodiol diacetate] gave a growth reduction of 92.7%.

Take `Clc1ccc(C(Cn2ccnc2)OCc2ccc(Sc3ccccc3)cc2)c(Cl)c1` (stereo not given) [Fenticonazole (Nitrate)]: the growth reduction was 100%. `Cn1c(O)c(C2=c3ccccc3=NC2=O)c2ccccc21` [Meisoindigo]: the growth reduction amounted to 100%. Compound `CCOc1cc2ncc(C#N)c(Nc3ccc(F)c(Cl)c3)c2cc1NC(=O)/C=C/CN(C)C` [Pelitinib] came in with a growth reduction of 90.6%. Consider `COC(=O)C1=C(C)NC(C)=C(C(=O)OC(C)C)C1c1cccc2nonc12` (stereo not given) [Isradipine], for which the growth reduction was determined as 100%. Turning to `CCOC(=O)Nc1ccc(NCc2ccc(F)cc2)nc1N` [Flupirtine (Maleate)], the growth reduction came to 100%. As to `C=CC(=O)Nc1cc(Nc2nccc(-c3cn(C)c4ccccc34)n2)c(OC)cc1N(C)CCN(C)C` [Osimertinib mesylate], the growth reduction came out at 100%. Turning to `COc1cc([C@@H]2c3cc4c(cc3[C@@H](O[C@@H]3O[C@@H]5CO[C@@H](c6cccs6)O[C@H]5[C@H](O)[C@H]3O)[C@H]3COC(=O)[C@H]23)OCO4)cc(OC)c1O` [Teniposide], the growth reduction was 100%.

Take `O=c1oc2ccccc2c(O)c1Cc1c(O)c2ccccc2oc1=O` [Dicoumarol]: the growth reduction worked out at 100%. As to `Cc1cnc(NC(=O)Nc2cc(Br)c(C)cc2OC[C@@H]2CNCCO2)cn1` [Rabusertib], the growth reduction came out at 100%. `Clc1ccc(CSC(Cn2ccnc2)c2ccc(Cl)cc2Cl)cc1` (stereo not given) [Sulconazole (mononitrate)] returned a growth reduction of 100%. `C/C=C(/C(=C/C)c1ccc(O)cc1)c1ccc(O)cc1` [Dienestrol] gave a growth reduction of 99.7%.

`Cn1cc(-c2ccncc2)c(-c2ccc(OCc3ccc4ccccc4n3)cc2)n1` [Mardepodect] came in with a growth reduction of 100%. `Cc1cc(Nc2ncnc3ccc(NC4=NC(C)(C)CO4)cc23)ccc1Oc1ccn2ncnc2c1` [Tucatinib] gave a growth reduction of 91.9%.

The compound `O=C(NCc1c(F)cc(F)cc1F)c1cn2c(c(O)c1=O)C(=O)N1[C@H]3CC[C@H](C3)O[C@@H]1C2` [Bictegravir] displayed a growth reduction of 100%. In the case of `CC/C(=C(/c1ccc(/C=C/C(=O)O)cc1)c1ccc2[nH]ncc2c1)c1ccc(F)cc1Cl` [Brilanestrant] it was 96.6%. In the case of `Cc1ccc(NC(=O)C2(c3ccc4c(c3)OC(F)(F)O4)CC2)nc1-c1cccc(C(=O)O)c1` [Lumacaftor] it was 92.9%; in that of `CN1C(C(=O)Nc2ccccn2)=C(O)c2sc(Cl)cc2S1(=O)=O` [Lornoxicam], 97.2%; in that of `CC(C)(C)NCC(O)COc1ccccc1C1CCCC1` (single isomer, unassigned; (+)) [(+)-Penbutolol], 91%. The value for `Cc1ccc(Sc2ccccc2N2CCNCC2)c(C)c1` [Vortioxetine (hydrobromide)] was 100%; that for `NC(=O)N1CCC(CC(=O)N2CCC([C@H]3c4ncc(Br)cc4CCc4cc(Cl)cc(Br)c43)CC2)CC1` [Lonafarnib] was 94.3%.

`CCCCCCCCOc1ccccc1C(=O)Nc1ccc(C(=O)OCC[N+](C)(CC)CC)cc1` [Otilonium (bromide)] had a growth reduction of 100%. Turning to `CC(=O)Oc1ccccc1C(=O)Nc1ncc([N+](=O)[O-])s1` [Nitazoxanide], the growth reduction is 99.5%. Regarding `Cc1cc(Nc2ncc(Cl)c(Nc3ccccc3S(=O)(=O)C(C)C)n2)c(OC(C)C)cc1C1CCNCC1` [Ceritinib], the growth reduction came to 100%. `COc1ccc(Cl)c(Nc2nc3ccccc3nc2NS(=O)(=O)c2cccc(NC(=O)C(C)(C)N)c2)c1` [Pilaralisib] came in with a growth reduction of 100%.
